# Measured values as given in PubChem BioAssay (NCI).
# This is part of a sample that, as a whole, favours compounds with a hit. Of some 83,000 tested, about 20% had one in any assay.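 The test compound was applied at a single concentration to cells in 96-well plates for 48 hours, and percent growth was recorded.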 Unmarked numbers belong to inactive results. Activity calls are given as the source filed them. Rule for the calls: active = growth percent below 10; inactive = the rest.
# Legend:
# Experiment in all cases: NCI-60 one-dose screen, 48 h (100 = growth as untreated, 0 = no growth, -100 = all killed)
# Details in all cases: 10 µM unless noted
# NCI-H23 lung = system: NCI-H23 lung
# NCI-H226 lung = system: NCI-H226 lung
# NCI-H322M lung = system: NCI-H322M lung
# HOP-62 NSCLC = system: HOP-62 NSCLC
# NCI-H460 lung = system: NCI-H460 lung
# HOP-92 NSCLC = system: HOP-92 NSCLC
# NCI-H522 lung = system: NCI-H522 lung
# A549/ATCC NSCLC = system: A549/ATCC NSCLC
# 786-0 renal = system: 786-0 renal
# COLO 205 colon = system: COLO 205 colon
# DU-145 prostate = system: DU-145 prostate
# K-562 leukemia = system: K-562 leukemia
# MALME-3M melanoma = system: MALME-3M melanoma
# MDA-MB-231 breast = system: MDA-MB-231 breast
# RXF 393 renal = system: RXF 393 renal
# SF-268 CNS = system: SF-268 CNS
# SF-295 CNS = system: SF-295 CNS
# SF-539 CNS = system: SF-539 CNS
# UACC-257 melanoma = system: UACC-257 melanoma
# M14 melanoma = system: M14 melanoma
Structure (SMILES),growth (NCI-H23 lung),growth (NCI-H226 lung),growth (NCI-H322M lung),growth (HOP-62 NSCLC),growth (NCI-H460 lung),growth (HOP-92 NSCLC),growth (NCI-H522 lung),growth (A549/ATCC NSCLC),growth (786-0 renal),growth (COLO 205 colon),growth (DU-145 prostate),growth (K-562 leukemia),growth (MALME-3M melanoma),growth (MDA-MB-231 breast),growth (RXF 393 renal),growth (SF-268 CNS),growth (SF-295 CNS),growth (SF-539 CNS),growth (UACC-257 melanoma),growth (M14 melanoma)
O=C(CSc1nnc(-c2ccccc2)o1)Nc1ccc(C(=O)/C=C/c2ccccc2)cc1,77.6%,85.4%,71.1%,72.4%,48.4%,60.6%,65.2%,60.3%,84.8%,79.2%,62.7%,8.02% (active),69.8%,83.9%,93.1%,65.8%,77.3%,84.7%,113%,66.4%
O=c1cc(Cl)[nH]c(=O)[nH]1,98.9%,97.5%,98.9%,83.2%,108%,98.2%,67.7%,79.5%,101%,97.5%,107%,104%,112%,111%,101%,101%,101%,105%,89.1%,97.6%
O=C(CSc1nnc(-c2ccc(Cl)cc2)o1)Nc1ccc(C(=O)/C=C/c2ccccc2)cc1,93.3%,107%,90.5%,107%,97.7%,106%,86.7%,96%,97.8%,116%,101%,99.3%,106%,99.1%,112%,103%,105%,106%,101%,96%
COc1cc(-c2nc(SCC(=O)Nc3ccc(C(C)=O)cc3)[nH]c(=O)c2C#N)cc(OC)c1OC,38.4%,58.5%,45.3%,20.7%,5.79% (active),10.3%,-14.5% (active),19.8%,35.5%,-16.2% (active),14.1%,0.453% (active),69.5%,19.7%,24.6%,26.9%,3.4% (active),-22.9% (active),53.7%,5.17% (active)
CCN1CCN(Cc2ccc(NC(=O)Nc3cccc(-n4ccc5c(NC(=O)c6ccccc6)nccc54)c3)cc2C(F)(F)F)CC1,92.4%,99.5%,101%,72.6%,96.3%,60.5%,45.6%,86.9%,108%,65.7%,88.8%,49.3%,64%,82%,79.5%,85.3%,55.7%,81.1%,73.9%,76%
CN(C)CCNc1nc2ccccc2c2c(=O)c3ccccc3sc12,31.8%,36.5%,43.1%,21.7%,1.33% (active),4.02% (active),14.4%,13.2%,28.6%,-79.6% (active),8.96% (active),-35.1% (active),12.2%,-11.6% (active),6.42% (active),26.3%,0.247% (active),36.7%,28.8%,-54.7% (active)
O=C1/C(=C/c2cccc3cnccc23)Cc2cc(F)ccc21,87.7%,73.8%,93.9%,65.1%,95.9%,75.3%,78.4%,98.7%,97.4%,81.8%,104%,96.1%,97.9%,93.4%,112%,98.8%,88.4%,94.1%,113%,87.7%
CCCCCCCC(=O)SCC/C=C/[C@@H]1CC(=O)NCc2nc(cs2)C2=N[C@@](C)(CS2)C(=O)N[C@@H](C(C)C)C(=O)N1,16.5%,3.64% (active),1.39% (active),12.1%,9.84% (active),-10.5% (active),-27.4% (active),0.822% (active),17.2%,-71.8% (active),10.9%,6.8% (active),10.8%,11.4%,-52.8% (active),18%,2.96% (active),25%,-19.6% (active),15.5%
